PubChem BioAssay
Values without a mark were called inactive. Activity calls are given as the source filed them.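 How the source made its calls: active means z-score of at least 1.8 in each of two replicates, scored against plate mean and spread of sample wells; inactive means the rest.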

Assay: galactose survival enhancers in mitochondrial complex I cybrids – cell-based, galactose medium, ATP luminescence, primary screen (AID 1645843);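 further: positive z means more ATP and so rescue of galactose-driven cybrid death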
Conditions: complex I mutant cybrid cells, 72 h, stronger effect = higher value

Compound	z-score
O=c1cc(CCn2cccn2)nc(-c2ccc(CN3CCC[C@@H](O)C3)cc2)[nH]1	-0.025
Cc1cc(NC(=O)Cn2ccc(-c3ccsc3)n2)n(-c2ccccn2)n1	1.83
COC(=O)CN1CCN(c2cc(OC)ncn2)CC1=O	-0.535
Cc1cccc2c(C(=O)N(C)C(C)C)cc(-c3cnc(-c4cccnc4)nc3)nc12	-0.13
OC1(c2ccccc2)CCN(Cc2ccc(F)cc2Cl)C1 (stereo not given)	-0.93
NC(=O)NCc1cn(CC2CCN(C(=O)CC3CCCCCC3)CC2)nn1	-0.605
CC[C@H](C)[C@H](N)C(=O)N1CCC(Cn2cc(-c3ccc(F)cc3)nn2)CC1	-0.33
CCCc1ccc(C(=O)N2CCC2c2cccc(OC)c2)cc1 (stereo not given)	2.41 (active)
Cc1ccc(C)c(-c2c(C)sc3ncn(C4CCN(C)C4=O)c(=O)c23)c1 (stereo not given)	0.12
O=C(CC1CCCCCC1)N1CCC(Cn2cc(CO)nn2)CC1	-0.5
CCCCc1cn(C2CCN(C(=O)C3CC3(CC)CC)CC2)nn1 (stereo not given)	0.39
Cn1cc(C(=O)N2CCc3[nH]nc(-c4ccccc4F)c3C2)c2ccccc21	-0.945
CCCCC(CC)CN1CCC(n2cc(CNC)nn2)CC1 (stereo not given)	1
Fc1ccc(-n2cc(-c3ccnc(NCc4cnc5ccccn45)n3)cn2)cc1	-0.035
CC(=O)c1ccccc1-c1ccc2ccccc2n1	-0.515
Cc1nn(C)c(C)c1-c1ccnc(NCC(C)Oc2cccnc2)n1 (stereo not given)	1.26
CC(C)(O)c1cn(C2CCN(C(=O)CCC(=O)N3CCCCCC3)CC2)nn1	-0.545
CCCCc1ncc(-c2nc3ccc(C)cc3c(C(=O)N(C)CC)c2C)cn1	-0.54
Cc1ccc(-c2nn(CC(=O)Nc3cnn(C)n3)c3ccccc23)c(F)c1	-0.4
C1=CCC(CN2CCC(N3CCCC3)CC2)CC1 (stereo not given)	-0.58

Compound	z-score
COc1ccccc1-c1noc(Cn2ncc3ccccc32)n1	1.12
Cc1nsc(NC(=O)N2CCN(c3ccccc3)CC2C)n1 (stereo not given)	2.15 (active)
CCc1ncc(-c2cc(C(=O)N3CCC(C)(C)C3)c3ccc(F)cc3n2)cn1	-0.56
Cc1ccc2c(=O)n(C3CC(C)(C)NC(C)(C)C3)cnc2c1C	-0.535
CCCC1CCCN1Cc1ccccc1OC1(C(=O)O)CCCC1 (stereo not given)	-0.265
COc1cc(N2CCN(Cc3ccc(F)cc3)C(=O)C2)ncn1	-0.36
Cc1cc(C)n(CC(C)n2cnc3cccc(C)c3c2=O)n1 (stereo not given)	0.34
CCCCn1cc(-c2cc(C(=O)N3CCCC3C)c3cccc(C)c3n2)cn1 (stereo not given)	1.28
CCCN1CCC(N2CCC(n3cc(-c4ccccc4)nn3)CC2)CC1	0.325
O=C1NCCN(C(=O)c2ccccc2)C1Cc1ccccc1 (stereo not given)	-0.54
O=C(CC1CCCCCC1)N1CCC(n2cc(-c3ccccn3)nn2)CC1	-0.34
COc1c(F)cc(C(=O)N2CCNC(=O)C2Cc2ccccc2)cc1F (stereo not given)	-0.455
CCC(CC)(CCC#N)CNCC1(N2CCOCC2)CCCC1	-0.575
COC(=O)CCC1CCN(C(=O)CCC(C)C)CC1	-0.56
CC(C)CN(C)Cc1cn(C2CCN(C3CCCCCC3)CC2)nn1	-0.485
Cc1c(C(=O)N2CCSCC2)c(-c2ccccc2)nn1-c1ccccc1	1.96
CCCC(C)CN(CC)C1CCS(=O)(=O)C1 (stereo not given)	-0.55
Cc1ccc(OCc2nnc(NC(=O)NCCc3cnc[nH]3)s2)cc1	-0.48
COc1ccc(N2CCN(C(=O)Nc3nc(C)ns3)CC2(C)C)cc1	-0.445
COC(=O)c1nn(CC(=O)Nc2cnn(C)n2)c2ccccc12	1.92
